Hits are enriched below; roughly 6.7% of the tested compounds scored in any of these assays.
T cruzi growth-1 – T. cruzi proliferation inhibition. T. cruzi beta-gal in NIH3T3, GalScreen luminescence, 90 h. hit rate 5.9% among 77,000. inhibition, % at 8.34 µM;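 active means mean inhibition above about 93%, with at least 55% of replicates each passing it, limit read from the data, passing the limit was not always enough; inconclusive means only one of those two conditions holds; inactive means neither condition holds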
Pf Dd2 growth – P. falciparum Dd2 growth inhibition | SYBR Green, 72 h; active compounds read low | activity change, % at 10 µM | hit rate 2.3% among 94,000 | AID 1159554; in the data active means activity change below about -80%; inconclusive means no clear call, values can overlap the other calls
C diff growth – inhibitors of Clostridium difficile growth; Clostridium difficile clinical isolate growth, OD600, 24 h; active compounds read low; growth activity, negative = inhibition, % at 16 µg/mL (by protocol); hit rate 0.25% among 86,000; AID 1259249;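 active means mean growth activity at or below -80% and every replicate also at or below -80%; inconclusive means mean at or below -80% but some replicate above -80%; inactive means mean growth activity above -80%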;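 further: 0% = DMSO wells and -100% = levofloxacin 16 µg/mL wells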
T cruzi growth-2 – blocks T. cruzi growth in NIH3T3 host cells | inhibition, % at 8.35 µM | T. cruzi beta-gal in NIH3T3, GalScreen luminescence, 90 h | hit rate 72% among 5,600 | shares compounds with T cruzi growth-1;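 active means mean replicate inhibition above about 95% and at least 55% of replicates individually reaching it, limit read from the data; inconclusive means only one of the two criteria is met; inactive means neither criterion is met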
T cruzi growth-3 – inhibitors of T. cruzi proliferation; shares compounds with T cruzi growth-1; T. cruzi beta-gal in NIH3T3, GalScreen luminescence, 90 h; inhibition, % at 2.09 µM; hit rate 21% among 5,600;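 active means mean inhibition above about 95%, with at least 55% of replicates also reaching it, limit read from the data; inconclusive means meets just one of the two conditions; inactive means meets neither condition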;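 further: plate controls were neutral control median for no effect and positive control median for full effect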
3T3 cytotox – cytotoxicity in mouse NIH/3T3 fibroblasts. shares compounds with T cruzi growth-1. NIH/3T3 viability, CellTiter-Glo ATP luminescence, 90 h. cytotoxicity (signal decrease), % at 8.35 µM. hit rate 14% among 5,600. AID 651742;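 active means mean signal decrease across replicates above about 35% based on untreated-well scatter, with enough replicates individually passing, limit read from the data; inconclusive means no rule stated though some were filed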;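 further: 0% = median of neutral control wells and 100% = median of positive control wells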
NIH3T3 tox 2 – NIH/3T3 (mouse) viability loss; shares compounds with T cruzi growth-1; NIH/3T3 viability, CellTiter-Glo ATP luminescence, 90 h; inhibition, % at 24.9 µM; hit rate 56% among 5,600;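 active means mean loss of cell viability signal at or above a set limit, and enough replicates individually reaching it; inconclusive means meets only the mean limit or only the replicate share; inactive means meets neither condition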;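 further: 0% = median of neutral control wells and 100% = median of positive control wells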
The depositor's hits bear a star; ? = inconclusive; / = no result given.

SMILES | T cruzi growth-1 | Pf Dd2 growth | C diff growth | T cruzi growth-2 | T cruzi growth-3 | 3T3 cytotox | NIH3T3 tox 2
O=C(Cc1ccccn1)NCC[C@@H]1CC[C@@H](NS(=O)(=O)c2ccc(Cl)cc2)[C@H](CO)O1 | 9 | -8 | -1 | / | / | / | /
CN1C(=O)c2cc(NC(=O)c3cnccn3)ccc2OC[C@@H]2O[C@H](CC(=O)N[C@H]3CCN(Cc4ccccc4)C3)CC[C@@H]21 | 109* | -10 | -4 | 95* | ? | -13 | 2
COc1ccccc1NC(=O)N1CCCCN2[C@H](CO)[C@@H](c3ccc(C#Cc4ccccc4)cc3)[C@@H]2C1 | 49 | -24 | 1 | / | / | / | /
COc1cccc(-c2ccc([C@H]3[C@@H](CO)N4CCCCN(CC5CCOCC5)C[C@H]34)cc2)c1 | 107* | -26 | -9 | 107* | 70 | 8 | 97*
C[C@H](CO)N1C[C@H](C)[C@H](CN(C)Cc2ccc(C(F)(F)F)cc2)OCCCC[C@H](C)Oc2ccc(N(C)C)cc2C1=O | 62 | -15 | 19 | / | / | / | /
CS(=O)(=O)N1CCCCN2[C@@H](CO)[C@@H](c3ccc(-c4cccc(C#N)c4)cc3)[C@@H]2C1 | -8 | 40 | -6 | / | / | / | /
COc1ccc2c3c([nH]c2c1)[C@@H](CO)N(Cc1cccc(F)c1)CC31CN(Cc2ccccn2)C1 | / | ? | 0 | / | / | / | /
N#C[C@H]1[C@H](c2ccccc2)[C@@H](CO)N1S(=O)(=O)c1cccc(F)c1 | 45 | 17 | 4 | / | / | / | /
COC(=O)C[C@@H]1CC[C@@H]2[C@@H](COc3ccc(NC(=O)c4ccc(F)c(F)c4)cc3C(=O)N2C)O1 | -31 | 0 | -7 | / | / | / | /
C[C@H]1CN([C@@H](C)CO)C(=O)c2cc(NC(=O)Cc3cn(C)c4ccccc34)ccc2O[C@@H]1CN(C)Cc1ccncc1 | ? | -15 | -4 | 34 | -25 | 6 | 30*
O=C(C[C@@H]1C=C[C@@H](NC(=O)Nc2cc(F)ccc2F)[C@H](CO)O1)NCc1ccncn1 | -23 | 18 | 4 | / | / | / | /
C[C@@H]1CN([C@@H](C)CO)C(=O)c2cccc(NC(=O)Nc3ccc4c(c3)OCO4)c2O[C@@H]1CN(C)Cc1ccc(C(=O)O)cc1 | -10 | 10 | -4 | / | / | / | /
C[C@@H]1CN([C@@H](C)CO)C(=O)c2cc(NC(=O)Nc3ccc4c(c3)OCO4)ccc2O[C@@H](C)CCCCO[C@H]1CN(C)Cc1ccc(C(F)(F)F)cc1 | 81 | -76 | / | / | / | / | /
C[C@@H]1CN([C@@H](C)CO)C(=O)c2cc(C#Cc3ccccn3)cnc2O[C@@H]1CN(C)Cc1cncnc1 | ? | 35 | -1 | 104* | 28 | 14 | -6
CCC(=O)N1[C@@H]2c3ccc(-c4cccc(F)c4)c(=O)n3C[C@@H]2[C@@H](CO)[C@@H]1C(=O)N1CCCCC1 | / | 16 | -3 | / | / | / | /
C[C@H](CO)N1C[C@H](C)[C@@H](CN(C)Cc2ccc(C(=O)Nc3ccccc3N)cc2)Oc2ccc(N(C)C)cc2CC1=O | 122* | -49 | -2 | 102* | 92 | 37* | 76*
CO[C@@H]1CN(C)C(=O)c2ccc(NC(=O)c3nc4ccccc4s3)cc2OC[C@@H](C)NC[C@H]1C | 68 | -24 | / | / | / | / | /
C[C@H]1CCCCO[C@@H](CN(C)C(=O)Nc2ccc(F)cc2)[C@@H](C)CN([C@@H](C)CO)C(=O)c2cc(NC(=O)Cc3ccccc3)ccc2O1 | 113* | -59 | 1 | 67 | 55 | -25 | 2
O=S(=O)(N[C@H]1CC[C@H](CCn2cc(-c3cccc(F)c3)nn2)O[C@H]1CO)c1ccc(F)cc1 | / | / | -6 | / | / | / | /
C[C@@H]1CN([C@@H](C)CO)S(=O)(=O)c2ccc(C3=CCCC3)cc2O[C@H]1CN(C)Cc1ccccc1F | 121* | -27 | 13 | 101* | 105* | 30 | 104*
O=C(C[C@@H]1CC[C@H]2[C@@H](COC[C@@H](O)CN2S(=O)(=O)c2cccc(Cl)c2)O1)Nc1ccccc1 | -4 | 15 | 12 | / | / | / | /
C[C@@H]1CCCCO[C@H](CN(C)Cc2ccc3c(c2)OCO3)[C@@H](C)CN([C@H](C)CO)C(=O)c2cc(NC(=O)Nc3cccc4ccccc34)ccc2O1 | 91 | 16 | / | / | / | / | /
C/C=C/c1ccc([C@H]2[C@@H](C#N)N(S(=O)(=O)c3cccc(F)c3)[C@H]2CO)cc1 | 95 | -42 | 5 | / | / | / | /
COc1ccc(NC(=O)Nc2ccc3c(c2)CC(=O)N([C@H](C)CO)C[C@H](C)[C@@H](CN(C)C)O3)cc1 | / | 4 | -1 | / | / | / | /
COc1ccc(NC(=O)N(C)C[C@H]2OCCCC[C@@H](C)Oc3ccc(NC(=O)CCC(F)(F)F)cc3C(=O)N([C@H](C)CO)C[C@H]2C)cc1 | 83 | -51 | -1 | / | / | / | /
SMILES | T cruzi growth-1 | Pf Dd2 growth | C diff growth | T cruzi growth-2 | T cruzi growth-3 | 3T3 cytotox | NIH3T3 tox 2
CN(C)CC#Cc1ccc([C@H]2[C@@H](CO)N3CCCCN(C(=O)CN(C)C)C[C@@H]23)cc1 | -5 | -1 | 2 | / | / | / | /
COc1ccc2c3c(n(C)c2c1)[C@H](CO)N(CC1CCOCC1)CC31CN(C(C)=O)C1 | / | -7 | / | / | / | / | /
C[C@H](CO)N1C[C@H](C)[C@@H](CN(C)S(=O)(=O)c2ccccc2)Oc2ncc(/C=C/c3ccccc3)cc2C1=O | 125* | -48 | -8 | 108* | 45 | -14 | 20
O=C(O)[C@@H]1[C@@H](CO)[C@@H]2Cn3c(ccc(-c4cncnc4)c3=O)[C@@H]2N1C(=O)C1CCCC1 | / | 26 | -3 | / | / | / | /
C[C@@H]1CCCCO[C@@H](CN(C)Cc2ccc3c(c2)OCO3)[C@H](C)CN([C@H](C)CO)C(=O)c2cc(NC(=O)c3ccccc3)ccc2O1 | / | -71 | -6 | / | / | / | /
COc1cccc(NC(=O)N2[C@H](CO)[C@@H](c3ccccc3)[C@H]2CNC(C)C)c1 | 104* | -74 | -5 | 73 | 45 | -2 | -3
C[C@@H]1CN([C@@H](C)CO)C(=O)c2cccc(NC(=O)CCCCCC(=O)Nc3ccccc3N)c2O[C@H]1CN(C)Cc1ccncc1 | / | -40 | -2 | / | / | / | /
CO[C@@H]1CN(C)C(=O)c2ccc(NC(=O)c3nc4ccccc4s3)cc2OC[C@@H](C)N(Cc2cncnc2)C[C@H]1C | / | -66 | / | / | / | / | /
CC(=O)N(CC(C)C)C[C@H]1[C@@H](c2ccc(C3=CCCC3)cc2)[C@@H](CO)N1C(C)=O | 3 | -15 | -4 | / | / | / | /
COc1ccc(S(=O)(=O)Nc2ccc3c(c2)C(=O)N([C@H](C)CO)C[C@H](C)[C@H](CN(C)S(=O)(=O)c2ccccc2)OCCCC[C@H](C)O3)cc1 | / | -32 | -10 | / | / | / | /

Assay outcomes: PubChem BioAssay, Broad Institute
